Structures can show the parent of a compound that is named as a salt. ± gives the standard deviation of the averaged measurements.
Tests used:
[1] = test system: Saccharomyces cerevisiae BY4741 SeMeCo community; test: z-score of prototroph abundance vs DMSO median; higher = larger share of this subpopulation than in DMSO controls; conditions: 10 µM; 24 h; SM minimal medium; subpopulation (auxotrophy): Prototroph
In short: (§1)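 Automated confocal microscopy of paraformaldehyde-fixed cells was used to follow a Saccharomyces cerevisiae BY4741 community carrying four plasmids, each restoring one auxotrophy and encoding a distinct fluorescent protein. The community was pre-grown overnight to OD600 1.0, diluted to 0.3, and added at 70 µl to 384-well plates acoustically predosed with library drugs (10 µM final) for 24 h of growth in minimal SM medium. Single-auxotroph fluorescent strains set thresholds and autofluorescence correction, and each subpopulation's abundance was scored as a z-score against the vehicle-well median.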

[2] = test system: Saccharomyces cerevisiae BY4741 SeMeCo community; test: z-score of subpopulation abundance vs DMSO median, subpopulation auxotrophic for M; higher = larger share of this subpopulation than in DMSO controls; conditions: 10 µM; 24 h; SM minimal medium; subpopulation (auxotrophy): M
In short: as §1

[3] = test system: Saccharomyces cerevisiae BY4741 SeMeCo community; test: z-score of subpopulation abundance vs DMSO median, subpopulation auxotrophic for U; higher = larger share of this subpopulation than in DMSO controls; conditions: 10 µM; 24 h; SM minimal medium; subpopulation (auxotrophy): U
In short: as §1

[4] = test system: Saccharomyces cerevisiae BY4741 SeMeCo community; test: z-score of subpopulation abundance vs DMSO median, subpopulation auxotrophic for H; higher = larger share of this subpopulation than in DMSO controls; conditions: 10 µM; 24 h; SM minimal medium; subpopulation (auxotrophy): H
In short: as §1

[5] = test system: Saccharomyces cerevisiae BY4741 SeMeCo community; test: z-score of subpopulation abundance vs DMSO median, subpopulation auxotrophic for LU; higher = larger share of this subpopulation than in DMSO controls; conditions: 10 µM; 24 h; SM minimal medium; subpopulation (auxotrophy): LU
In short: as §1

[6] = test system: Saccharomyces cerevisiae BY4741 SeMeCo community; test: z-score of subpopulation abundance vs DMSO median, subpopulation auxotrophic for LM; higher = larger share of this subpopulation than in DMSO controls; conditions: 10 µM; 24 h; SM minimal medium; subpopulation (auxotrophy): LM
In short: as §1

[7] = test system: Saccharomyces cerevisiae BY4741 SeMeCo community; test: z-score of subpopulation abundance vs DMSO median, subpopulation auxotrophic for HM; higher = larger share of this subpopulation than in DMSO controls; conditions: 10 µM; 24 h; SM minimal medium; subpopulation (auxotrophy): HM
In short: as §1

[8] = test system: Saccharomyces cerevisiae BY4741 SeMeCo community; test: z-score of subpopulation abundance vs DMSO median, subpopulation auxotrophic for HU; higher = larger share of this subpopulation than in DMSO controls; conditions: 10 µM; 24 h; SM minimal medium; subpopulation (auxotrophy): HU
In short: as §1

[9] = test system: Saccharomyces cerevisiae BY4741 SeMeCo community; test: z-score of subpopulation abundance vs DMSO median, subpopulation auxotrophic for UM; higher = larger share of this subpopulation than in DMSO controls; conditions: 10 µM; 24 h; SM minimal medium; subpopulation (auxotrophy): UM
In short: as §1

[10] = test system: Saccharomyces cerevisiae BY4741 SeMeCo community; test: z-score of subpopulation abundance vs DMSO median, subpopulation auxotrophic for HL; higher = larger share of this subpopulation than in DMSO controls; conditions: 10 µM; 24 h; SM minimal medium; subpopulation (auxotrophy): HL
In short: as §1

[11] = test system: Saccharomyces cerevisiae BY4741 SeMeCo community; test: z-score of subpopulation abundance vs DMSO median, subpopulation auxotrophic for HLU; higher = larger share of this subpopulation than in DMSO controls; conditions: 10 µM; 24 h; SM minimal medium; subpopulation (auxotrophy): HLU
In short: as §1

[12] = test system: Saccharomyces cerevisiae BY4741 SeMeCo community; test: z-score of subpopulation abundance vs DMSO median, subpopulation auxotrophic for HLM; higher = larger share of this subpopulation than in DMSO controls; conditions: 10 µM; 24 h; SM minimal medium; subpopulation (auxotrophy): HLM
In short: as §1

[13] = test system: Saccharomyces cerevisiae BY4741 SeMeCo community; test: z-score of subpopulation abundance vs DMSO median, subpopulation auxotrophic for HUM; higher = larger share of this subpopulation than in DMSO controls; conditions: 10 µM; 24 h; SM minimal medium; subpopulation (auxotrophy): HUM
In short: as §1

[14] = test system: Saccharomyces cerevisiae BY4741 SeMeCo community; test: z-score of subpopulation abundance vs DMSO median, subpopulation auxotrophic for LUM; higher = larger share of this subpopulation than in DMSO controls; conditions: 10 µM; 24 h; SM minimal medium; subpopulation (auxotrophy): LUM
In short: as §1

[15] = test system: Saccharomyces cerevisiae BY4741 SeMeCo community; test: z-score of subpopulation abundance vs DMSO median, subpopulation auxotrophic for HLUM; higher = larger share of this subpopulation than in DMSO controls; conditions: 10 µM; 24 h; SM minimal medium; subpopulation (auxotrophy): HLUM
In short: as §1

[16] = test system: Saccharomyces cerevisiae BY4741 SeMeCo community; test: mean cell size (pixel area) (pixels); higher = larger cells; conditions: 10 µM; 24 h; SM minimal medium
In short: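 Drug was acoustically predosed into 384-well plates to a final 10 µM in SM medium, and each well received 70 µl of Saccharomyces cerevisiae BY4741 diluted to OD600 = 0.3 from an overnight preculture at OD600 = 1.0. This four-plasmid fluorescent community carries one fluorescent marker per plasmid, and each plasmid complements one auxotrophy. After 24 h, the cells were fixed with paraformaldehyde and imaged by automated confocal microscopy, and Harmony analysis yielded mean cell pixel area per well. Each value is averaged over 3 replicates. Same SeMeCo high-content imaging drug screen: Selleck FDA-approved drugs at 10 µM, 24 h in SM medium, 384-well plates, 3 replicates.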

SMILES | z-score of prototroph abundance [1] | z-score of subpopulation abundance [2] | z-score of subpopulation abundance [3] | z-score of subpopulation abundance [4] | z-score of subpopulation abundance [5] | z-score of subpopulation abundance [6] | z-score of subpopulation abundance [7] | z-score of subpopulation abundance [8] | z-score of subpopulation abundance [9] | z-score of subpopulation abundance [10] | z-score of subpopulation abundance [11] | z-score of subpopulation abundance [12] | z-score of subpopulation abundance [13] | z-score of subpopulation abundance [14] | z-score of subpopulation abundance [15] | mean cell size [16]
CC(C(=O)O)c1ccc2c(c1)CC(=O)c1ccccc1S2 (centres undefined) [Zaltoprofen] | 0.63 | 1.11 | 0.2 | 0.04 | -0.2 | -0.57 | 0.46 | -0.7 | -1.01 | -0.14 | -0.03 | 0.64 | -0.7 | -0.71 | -0.59 | –
CCOC(=O)C1=C(C)NC(C)=C(C(=O)OC)C1c1cccc(Cl)c1Cl (centres undefined) [Felodipine] | 2.53 | 3.86 | – | 3.29 | -6.85 | 4.88 | 4.69 | – | – | 4.71 | -3.41 | 8.73 | -5.68 | – | -1.13 | 12.57 ± 0.072
CCCN[C@H]1CCc2nc(N)sc2C1 [Pramipexole 2HCl Monohydrate] | 0.72 | 0.15 | -0.54 | -0.51 | -0.67 | -1.2 | -0.39 | -0.19 | -0.95 | -0.02 | -0.47 | -0.59 | -0.88 | -0.47 | -0.69 | 12.56 ± 0.054
N[C@@H](C(=O)N[C@@H]1C(=O)N2C(C(=O)O)=C(Cl)CS[C@H]12)c1ccccc1 [Cefaclor] | -0.66 | 0.46 | 0.82 | 0.49 | 0.23 | 0.52 | – | 0.41 | 0.24 | -0.05 | -0.22 | 0.3 | 0.37 | – | 0.66 | 12.45 ± 0.095
CCCNC(C)C(=O)Nc1ccccc1C (centres undefined) [Prilocaine] | -0.27 | -0.72 | -0.13 | 0.48 | 0.36 | -0.18 | 0.09 | – | -0.84 | -0.2 | 0.3 | 0.16 | -0.22 | 0.36 | 0.52 | 12.51 ± 0.059
Cc1ccc(Nc2c(F)cccc2Cl)c(CC(=O)O)c1 [Lumiracoxib] | 1.08 | 0.63 | -0.66 | -0.79 | -1.15 | 0.14 | 0 | – | -0.4 | -0.22 | -0.53 | 3.33 | -1.5 | -0.56 | -0.5 | 12.9 ± 0.21
COc1cc2c(cc1OC)-c1cc3ccc(OC)c(OC)c3c[n+]1CC2 [Palmatine] | -0.25 | -0.17 | – | -0.08 | -0.2 | – | 1.01 | -1.11 | – | 1.04 | 1.86 | 0.37 | 0.8 | 1.08 | 1.87 | 12.41 ± 0.069
Nc1ccc(S(=O)(=O)Nc2ccnn2-c2ccccc2)cc1 [Sulfaphenazole] | 0.15 | 0.25 | 0.18 | -0.07 | -0.02 | -0.2 | -0.42 | -0.47 | – | -0.02 | -0.27 | -0.29 | -0.72 | -0.28 | 0.07 | 12.54 ± 0.079
NC[C@H]1O[C@H](O[C@H]2[C@H](O[C@@H]3O[C@H](CO)[C@@H](O)[C@H]3O)[C@@H](O)[C@H](N)C[C@@H]2N)[C@H](N)[C@@H](O)[C@@H]1O [Ribostamycin Sulfate] | 0.31 | -0.49 | 0.39 | -0.21 | 0.09 | -0.67 | 0.04 | -0.5 | – | -0.49 | -0.07 | -0.38 | 0.24 | -0.84 | – | 12.13 ± 0.035
Nc1nc(N)c2nc(-c3ccccc3)c(N)nc2n1 [Triamterene] | – | 4.86 | -8.02 | 2.44 | -7.06 | 5.63 | 3.53 | -7.52 | -9.3 | – | -3.55 | 2.07 | -6.05 | – | -1.58 | 12.6 ± 0.17
NCCc1ccc(O)c(O)c1 [Dopamine HCl] | 1.09 | -0.7 | -0.48 | -0.34 | -0.45 | -0.73 | -0.38 | -0.79 | -0.71 | -1.06 | -0.89 | -0.89 | -0.77 | -0.34 | – | 12.4 ± 0.15
CCC1(C)CC(=O)NC1=O (centres undefined) [Ethosuximide] | -0.06 | -0.27 | 0.64 | -0.94 | 0.79 | -0.21 | -0.5 | -0.46 | -0.4 | – | -0.1 | 0.8 | -0.44 | 1.11 | – | –
COc1ccc(CNc2nc(N3CCC[C@H]3CO)ncc2C(=O)NCc2ncccn2)cc1Cl [Avanafil] | -0.15 | 0.21 | 0.68 | -0.56 | -0.03 | -0.5 | 0.22 | 0.11 | 0.93 | -0.55 | 0.58 | -0.87 | 0.44 | – | -0.54 | 12.5 ± 0.16
C[C@@H](c1ncncc1F)[C@](O)(Cn1cncn1)c1ccc(F)cc1F [Voriconazole] | -11.6 | 0.27 | -0.12 | 12.8 | 1.96 | 1.93 | 10.2 | 9.96 | 16.4 | 6.37 | 16.6 | 41.5 | 14.4 | 5.58 | 16.5 | 11.9 ± 0.18
CSc1nc2cc(Cl)c(Oc3cccc(Cl)c3Cl)cc2[nH]1 [Triclabendazole] | 1.8 | -9.19 | – | 5.63 | 0.92 | -2.65 | -3.03 | 2.73 | – | – | 2.64 | 7.41 | -1.46 | 1.09 | 4.69 | 13.1 ± 0.54

Source: the supplement of paper PMC8975748
